Experimental data as given in PubChem BioAssay (NCATS).
Results filed as inconclusive are left out. The source made the active and inactive calls. The call rests on the fitted dose curve; in most records, active means well fitted curve in the direction sought with a large enough effect; inconclusive means small, poorly fitted or top-dose-only effect, or another doubt; inactive means no such curve, though single readings can be large; an effect the other way counts as inactive or inconclusive.

What was measured:
[1] = target: Retinaldehyde dehydrogenase 3 (Homo sapiens) (UniProt P47895); assay: qHTS for Inhibitors of the Aldehyde Dehydrogenase Family (ALDH1A3) Primary screen (AID 2061315);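 further: plate controls were DMSO vehicle for no effect and reference inhibitor for full effect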
[2] = target: Aldehyde dehydrogenase 1A1 (Homo sapiens) (UniProt P00352); assay: qHTS for Inhibitors of the Aldehyde Dehydrogenase Family (ALDH1A1) Confirmatory screens (AID 2061316); further: potency means the concentration at half of the fitted maximal effect; nearly all actives have a fitted effect of over 65% in size
[3] = BET inhibitor-based combinations targeting novel dependencies in MECOM-rearranged (r) AML: SET-2 cell line (AID 2202231); conditions: SET-2 AML cells viability, CellTiter-Glo luminescence, 48 h; viability: active compounds read low, concentration not given here; further: nearly all actives have a fitted effect of over 35% in size; further: potency means the concentration at half of the fitted maximal effect;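 on viability: plate controls were DMSO treated cells for no effect and wells without cells for full effect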
In short: (§1)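 Cells were plated at 500 per well and exposed to an 11-point dose series of each drug for 48 hr. Viability was measured by CellTiter-Glo luminescence, normalized to DMSO and empty-well controls, and summarized as AUC and per-cell-line Z-AUC.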

[4] = BET inhibitor-based combinations targeting novel dependencies in MECOM-rearranged (r) AML: OCI-AML3 cell line (AID 2202232); conditions: Potency: OCI-AML3 viability; further: nearly all actives have a fitted effect of over 35% in size; further: potency means the concentration at half of the fitted maximal effect;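 on viability (% of control): series mostly up to about 46 µM; plate controls were DMSO vehicle wells for no effect and wells without cells for full effect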
In short: as §1

[5] = BET inhibitor-based combinations targeting novel dependencies in MECOM-rearranged (r) AML: MV-4-11 cell line (AID 2202233); further: nearly all actives have a fitted effect of over 45% in size; further: potency means the concentration at half of the fitted maximal effect;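 on viability, % of control: plate controls were DMSO for no effect and blank wells for full effect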
In short: (§2)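 Activity is given as area under the curve and as Z-AUC, mean-centred within each cell line. It comes from 11-point dose curves normalized to DMSO and empty wells. CellTiter-Glo luminescence was read after 48 hr drug exposure of 500 cells/well.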

[6] = BET inhibitor-based combinations targeting novel dependencies in MECOM-rearranged (r) AML: HNT-34 cell line (AID 2202234); further: nearly all actives have a fitted effect of over 35% in size; further: potency means the concentration at half of the fitted maximal effect;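 on viability (% of control): plate controls were vehicle wells for no effect and cell-free wells for full effect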
In short: as §2

[7] = BET inhibitor-based combinations targeting novel dependencies in MECOM-rearranged (r) AML: UCSD-AML1 cell line (AID 2202235); further: nearly all actives have a fitted effect of over 40% in size; further: potency means the concentration at half of the fitted maximal effect;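 on viability (% of control): series mostly up to about 46 µM; plate controls were DMSO vehicle wells for no effect and blank wells for full effect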
In short: as §2

[8] = BET inhibitor-based combinations targeting novel dependencies in MECOM-rearranged (r) AML: AML-191 cell line (AID 2202236; further: nearly all actives have a fitted effect of over 35% in size; further: potency means the concentration at half of the fitted maximal effect;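 on viability (% of control): plate controls were vehicle wells for no effect and wells without cells for full effect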)
In short: as §1

[9] = BET inhibitor-based combinations targeting novel dependencies in MECOM-rearranged (r) AML: AML-194 cell line (AID 2202237; further: nearly all actives have a fitted effect of over 40% in size; further: potency means the concentration at half of the fitted maximal effect;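 on viability (% of control): plate controls were vehicle wells for no effect and wells without cells for full effect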)
In short: as §1

CN(CC(=O)Nc1ccc(N2CCOCC2)cc1)Cc1cccc2ccccc12
active: Potency [2] 11300 nM
inactive: Potency [1]

N=C(N)c1ccc(OCCCCCOc2ccc(C(=N)N)cc2)cc1
active: Potency [3] 20900 nM | Potency [4] 8330 nM | Potency [5] 13200 nM | Potency [6] 26300 nM | Potency [7] 23500 nM | Potency [8] 18600 nM | Potency [9] 20900 nM

Cc1ccc(C(=O)N(CCCN)[C@@H](c2oc3cc(Cl)ccc3c(=O)c2Cc2ccccc2)C(C)C)cc1
active: Potency [3] 166 nM | Potency [4] 26.3 nM | Potency [5] 37.2 nM | Potency [6] 13.2 nM | Potency [7] 14.8 nM | Potency [8] 46.8 nM

C[C@@H]1C[C@H](N)C[C@H](c2ccncc2NC(=O)c2ccc(F)c(-c3c(F)cccc3F)n2)C1
active: Potency [3] 18600 nM | Potency [4] 16600 nM | Potency [5] 5250 nM | Potency [6] 5250 nM | Potency [7] 132 nM | Potency [8] 10500 nM | Potency [9] 5900 nM

COc1cc2c(cc1O)CCN[C@]21CS[C@@H]2c3c(OC(C)=O)c(C)c4c(c3[C@H](COC1=O)N1[C@@H]2[C@H]2c3c(cc(C)c(OC)c3O)C[C@@H]([C@@H]1O)N2C)OCO4
active: Potency [3] 9.6 nM | Potency [4] 9.6 nM | Potency [5] 4.3 nM | Potency [6] 8.5 nM | Potency [7] 9.6 nM | Potency [8] 9.6 nM

COCc1c(-c2ccc(NC(=O)Nc3cc(C(F)(F)F)ccc3F)c(F)c2)c2c(N)ncnn2c1CN1CCOCC1
active: Potency [3] 6610 nM | Potency [4] 10500 nM | Potency [5] 26.3 nM | Potency [6] 2350 nM | Potency [7] 6610 nM | Potency [8] 5900 nM | Potency [9] 5900 nM

CN1C(=O)[C@@H](NC(=O)c2n[nH]c(Cc3ccccc3)n2)COc2ccccc21
inactive: viability [3] 110% | Potency [4] | Potency [5] | Potency [6] | Potency [7] | Potency [8]

CN(Cc1ccc(/C=C/C(=O)NO)cc1)CC12CC3CC(CC(C3)C1)C2
active: Potency [3] 105 nM | Potency [4] 148 nM | Potency [5] 93.4 nM | Potency [6] 148 nM | Potency [7] 132 nM | Potency [8] 148 nM

CO[C@@H]1[C@@H](O)[C@H](O)[C@@H](n2c3c(Cl)cccc3c3c4c(c5c6cccc(Cl)c6[nH]c5c32)C(=O)NC4=O)O[C@H]1CO
active: Potency [3] 1320 nM | Potency [4] 1320 nM | Potency [5] 934 nM | Potency [6] 590 nM | Potency [7] 1050 nM | Potency [8] 2350 nM | Potency [9] 1320 nM

CN1C(=O)N[C@H](Cc2c[nH]c3c(Cl)cccc23)C1=O
active: Potency [5] 37200 nM
inactive: viability [3] 113% | Potency [4] | Potency [6] | Potency [7] | Potency [8]

CN(C)CCCN=c1c2ccccc2n(C)c2[nH]c(=O)n(C)c(=O)c12
active: Potency [3] 23500 nM | Potency [4] 18600 nM | Potency [5] 9340 nM | Potency [6] 23500 nM | Potency [7] 26300 nM | Potency [8] 18600 nM

CCC[C@H](NC(=O)/C(C#N)=C/c1cccc(Br)n1)c1ccccc1
active: Potency [3] 4170 nM | Potency [4] 3320 nM | Potency [5] 2950 nM | Potency [6] 2950 nM | Potency [7] 3320 nM | Potency [8] 3720 nM | Potency [9] 7420 nM

CN(C)C(=O)COC(=O)Cc1ccc(OC(=O)c2ccc(N=C(N)N)cc2)cc1
inactive: viability [3] 115% | Potency [4] | Potency [5] | Potency [6] | Potency [7] | Potency [8] | Potency [9]

Cc1ccc(NS(=O)(=O)c2ccc3c(c2)C2C=CCC2C(c2ccc(C(=O)O)cc2)N3)cc1C (centres undefined)
inactive: viability [3] 109% | Potency [4] | Potency [5] | Potency [6] | Potency [7] | Potency [8] | Potency [9]

Cc1cc(-n2c(=O)ccc3cnc4[nH]ccc4c32)ccc1F
active: Potency [5] 16600 nM | Potency [7] 18600 nM | Potency [8] 20900 nM
inactive: viability [3] 115% | Potency [4] | Potency [6]

O=C(NO)c1ccc(C2=Nc3ccccc3Oc3ccccc32)cc1
active: Potency [3] 2950 nM | Potency [4] 5250 nM | Potency [5] 1860 nM | Potency [6] 3720 nM | Potency [7] 4170 nM | Potency [8] 3320 nM | Potency [9] 4680 nM

COc1cc2c(cc1OC)CN(CCc1ccc(-n3nnc(-c4cc(OC)c(OC)cc4NC(=O)c4cc(=O)c5ccccc5o4)n3)cc1)CC2
inactive: viability [3] 116% | viability (% of control) [4] 94.2% [at 0.315 µM] | viability, % of control [5] 93.2% [at 0.315 µM] | viability (% of control) [6] 93.8% [at 0.315 µM] | viability (% of control) [7] 106% [at 0.315 µM] | viability (% of control) [8] 99.1% [at 0.315 µM] | viability (% of control) [9] 95.7% [at 0.315 µM]

CCO[C@@H]1OC(=O)C[C@@H]1NC(=O)[C@@H]1CCCN2C(=O)CC[C@H](NC(=O)c3nccc4ccccc34)C(=O)N12
inactive: viability [3] 125% | Potency [4] | Potency [5] | Potency [6] | Potency [7] | Potency [8] | Potency [9]

CCc1c(C(=O)NNC(=O)[C@@H](O)c2cc(F)cc(F)c2)ccc(O)c1C
inactive: viability [3] 97.8% | Potency [4] | Potency [5] | Potency [6] | Potency [8] | Potency [9]
active: Potency [7] 7420 nM

N=C1CCCN1Cc1[nH]c(=O)[nH]c(=O)c1Cl
inactive: viability [3] 111% | Potency [4] | Potency [5] | Potency [6] | Potency [7] | Potency [8] | Potency [9]

COc1cc(C(=O)O)ccc1NC(=O)[C@@H]1N[C@@H](CC(C)(C)C)[C@](C#N)(c2ccc(Cl)cc2F)[C@H]1c1cccc(Cl)c1F
inactive: viability [3] 112%
active: Potency [4] 2090 nM | Potency [5] 132 nM | Potency [6] 132 nM | Potency [7] 468 nM | Potency [8] 742 nM

CCCc1nc(C)c2c(=O)[nH]c(-c3cc(S(=O)(=O)N4CCN(CC)CC4)ccc3OCC)nn12
active: Potency [4] 3720 nM
inactive: viability [3] 114% | Potency [5] | Potency [6] | Potency [7] | Potency [8] | Potency [9]

COc1ncc(-c2ccc3nccc(-c4ccnnc4)c3c2)cc1NS(=O)(=O)c1ccc(F)cc1F
active: Potency [3] 332 nM | Potency [4] 83.3 nM | Potency [5] 105 nM | Potency [6] 263 nM | Potency [7] 37.2 nM | Potency [8] 209 nM

C=C1CCC2[C@](C)(CO)C(O)CC[C@]2(C)C1C/C=C1/C(=O)OCC1O (some centres undefined)
active: Potency [3] 14800 nM | Potency [4] 7420 nM | Potency [5] 3320 nM | Potency [6] 5900 nM | Potency [7] 11800 nM | Potency [8] 7420 nM | Potency [9] 9340 nM

COc1ccc(-c2oc3c(CC=C(C)C)c(OC4O[C@H](CO)[C@@H](O)[C@H](O)[C@H]4O)cc(O)c3c(=O)c2OC2O[C@@H](C)[C@H](O)[C@@H](O)[C@H]2O)cc1 (some centres undefined)
inactive: viability [3] 116% | Potency [4] | Potency [5] | Potency [6] | Potency [7] | Potency [8] | Potency [9]

CNC1CCCN(c2c(F)cc3c(=O)c(C(=O)O)cn(C4CC4)c3c2OC)C1 (centres undefined)
inactive: viability [3] 112% | Potency [4] | Potency [5] | Potency [6] | Potency [7] | Potency [8] | Potency [9]

O=C(/C=C/c1ccc(CN(CCO)CCc2c[nH]c3ccccc23)cc1)NO
active: Potency [3] 166 nM | Potency [4] 132 nM | Potency [5] 93.4 nM | Potency [6] 148 nM | Potency [7] 132 nM | Potency [8] 148 nM

CO[C@H]1/C=C\C=C(\C)C(=O)NC2=CC(=O)C(NCCN(C)C)=C(C[C@@H](C)C[C@H](OC)[C@H](O)[C@@H](C)/C=C(/C)[C@@H]1OC(N)=O)C2=O
active: Potency [3] 2950 nM | Potency [4] 118 nM | Potency [5] 29.5 nM | Potency [6] 417 nM | Potency [7] 296 nM | Potency [8] 1050 nM | Potency [9] 662 nM

CC1(C(=O)O)CCC2(C)CCC3(C)C(=CC(=O)C4C5(C)CCC(OC6OC(C(=O)O)C(O)C(O)C6OC6OC(C(=O)O)C(O)C(O)C6O)C(C)(C)C5CCC43C)C2C1 (centres undefined)
inactive: viability [3] 124% | Potency [4] | Potency [5] | Potency [6] | Potency [7] | Potency [8] | Potency [9]

CCOc1ccc(-n2c([C@@H](C)N(Cc3cccnc3)C(=O)Cc3ccc(F)c(C(F)(F)F)c3)nc3ncccc3c2=O)cc1
inactive: viability [3] 112% | Potency [4] | Potency [6] | Potency [7] | Potency [8]
active: Potency [5] 18600 nM

CC[C@H]1OC(=O)[C@H](C)[C@@H](O[C@H]2C[C@@](C)(OC)[C@@H](O)[C@H](C)O2)[C@H](C)[C@@H](O[C@@H]2O[C@H](C)C[C@H](N(C)C)[C@H]2O)[C@](C)(O)C[C@@H](C)C(=O)[C@H](C)[C@@H](O)[C@]1(C)O
inactive: viability [3] 113% | Potency [4] | Potency [5] | Potency [6] | Potency [7] | Potency [8] | Potency [9]

COc1ccc([C@@H](O)[C@@H](C)Oc2ccc([C@H]3O[C@H](c4ccc(O[C@H](C)[C@H](O)c5ccc(OC)c(OC)c5)c(OC)c4)[C@H](C)[C@H]3C)cc2OC)cc1OC
active: Potency [3] 13200 nM | Potency [4] 1050 nM | Potency [5] 4170 nM | Potency [6] 23500 nM | Potency [7] 18600 nM | Potency [8] 18600 nM

CC(C)(O)c1coc(S(=O)(=O)NC(=O)Nc2c3c(cc4c2CCC4)CCC3)c1
inactive: viability [3] 126% | Potency [4] | Potency [5] | Potency [6] | Potency [7] | Potency [8] | Potency [9]

Cc1cc(I)ccc1Nc1c(C(=O)NOCC2CC2)cc(F)c(F)c1F
active: Potency [3] 20900 nM | Potency [4] 1660 nM | Potency [5] 16600 nM | Potency [6] 14800 nM | Potency [7] 5900 nM | Potency [8] 16600 nM

CC(=O)c1cc2c(o1)C(=O)c1ccccc1C2=O
active: Potency [3] 2630 nM | Potency [4] 2630 nM | Potency [5] 833 nM | Potency [6] 2350 nM | Potency [7] 2950 nM | Potency [8] 2350 nM | Potency [9] 2350 nM

C[C@@H](Oc1ccc2[nH]nc(/C=C/c3cnn(CCO)c3)c2c1)c1c(Cl)cncc1Cl
active: Potency [3] 1050 nM | Potency [4] 8330 nM | Potency [5] 296 nM | Potency [6] 662 nM | Potency [7] 1050 nM | Potency [8] 833 nM | Potency [9] 934 nM
